Test results published in PubChem BioAssay (NCI).
The panel holds about 83,000 compounds, 20% with a hit somewhere; the sample as a whole holds those more often.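 Interpretation: 100, growth as untreated; towards 0, rising growth inhibition; 0, no net growth; 0 to -100, cell death. Compounds scoring below 10 were considered active.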 A number with no mark means an inactive call. Active and inactive are the calls of the source.

Legend:
Test in all cases: NCI-60 one-dose screen, 48 h (100 = growth as untreated, 0 = no growth, -100 = all killed)
Conditions in all cases: 10 µM unless noted
RPMI-8226 leukemia = test system: RPMI-8226 leukemia
OVCAR-8 ovarian = test system: OVCAR-8 ovarian
OVCAR-5 ovarian = test system: OVCAR-5 ovarian
OVCAR-4 ovarian = test system: OVCAR-4 ovarian
SK-OV-3 ovarian = test system: SK-OV-3 ovarian
IGROV1 ovarian = test system: IGROV1 ovarian
OVCAR-3 ovarian = test system: OVCAR-3 ovarian
HS 578T breast = test system: HS 578T breast
NCI/ADR-RES ovarian = test system: NCI/ADR-RES ovarian
T-47D breast = test system: T-47D breast
BT-549 breast = test system: BT-549 breast
MDA-MB-435 melanoma = test system: MDA-MB-435 melanoma
SW-620 colon = test system: SW-620 colon
MCF7 breast = test system: MCF7 breast
HCT-116 colon = test system: HCT-116 colon
HCC-2998 colon = test system: HCC-2998 colon
KM12 colon = test system: KM12 colon
SR leukemia = test system: SR leukemia

SMILES | growth (RPMI-8226 leukemia) | growth (OVCAR-8 ovarian) | growth (OVCAR-5 ovarian) | growth (OVCAR-4 ovarian) | growth (SK-OV-3 ovarian) | growth (IGROV1 ovarian) | growth (OVCAR-3 ovarian) | growth (HS 578T breast) | growth (NCI/ADR-RES ovarian) | growth (T-47D breast) | growth (BT-549 breast) | growth (MDA-MB-435 melanoma) | growth (SW-620 colon) | growth (MCF7 breast) | growth (HCT-116 colon) | growth (HCC-2998 colon) | growth (KM12 colon) | growth (SR leukemia)
CCOC(=O)C1(N)CCCCC1 | 110% | 107% | 94.6% | 121% | 100% | 85.4% | 112% | 88.6% | 98.7% | 93.4% | 113% | 99.2% | 103% | 97.1% | 96% | 101% | 107% | 
Cc1cc(Nc2ccc3c(c2)OCO3)c2cc3c(cc2n1)OCO3 | -19.9% (active) | 25.7% | 45% | 81.4% | 16.2% | -37.2% (active) | -45.1% (active) | -14.2% (active) | -8.22% (active) | 44.6% | 69.8% | -68.2% (active) | 10.3% | 7.08% (active) | 23% | 45.7% | 9.98% (active) | 
C[C@H](CCC[C@H](C)OS(=O)(=O)c1ccccc1)OS(=O)(=O)c1ccccc1 | 121% | 101% | 115% | 103% | 101% | 73% | 109% | 105% | 116% | 100% | 125% | 108% | 105% | 101% | 95.1% | 120% | 107% | 
Cc1cc(Cc2ccccc2)c(O)c(Cc2ccccc2)c1 |  | 91.1% | 88.2% |  | 102% | 90.2% | 101% | 106% | 82.6% | 85.3% | 84.1% | 98.1% | 102% | 105% | 73.5% | 101% | 90.5% | 91.3%
CC(=O)OCC1OC(n2cnc3c(=S)nc(N)[nH]c32)C(OC(C)=O)C1OC(C)=O (configuration not stated) |  | 76.6% | 70% | 82.5% | 50.1% | 96.6% | 83.4% | 77.3% | 78.4% | 54.4% | 79.4% | 99.3% | 82.9% | 60.7% | 43.3% |  | 86.3% | 12.9%
N#C/C(=C\NC(=S)N=Nc1c(O)[nH]c2ccccc12)c1nc2ccccc2s1 |  | 96% | 105% | 93.7% | 92.8% | 85.4% | 103% | 94.6% | 103% | 71.6% | 101% | 108% | 93% | 76% | 92.3% | 113% | 102% | 77.3%
O=C(NCc1ccccc1)c1cccc([N+](=O)[O-])c1 |  | 97.2% | 116% | 111% | 108% | 101% | 106% | 91.2% | 104% |  |  | 98.4% | 99.2% | 97.8% | 103% | 108% | 85% | 92.4%
COc1cc2c(c(OC)c1OC)-c1ccc(SC)c(=O)cc1[C@@H](NC1OC(CO)C(O)C(O)C1O)CC2 (some centres not stated) |  |  | 28.1% | 68.3% | 1.33% (active) | 14.8% | -15.5% (active) | 28.5% | 7.19% (active) | 52.5% | 14.9% | -39.6% (active) | 18.8% | 13.9% | 9.89% (active) | -4.3% (active) | -3.89% (active) | -22.4% (active)
Oc1cc2ccccc2c(-c2c(O)c(O)cc3ccccc23)c1O | -33.3% (active) | 39% | 51.8% | 27.3% | 31.7% | -47.5% (active) | 44.9% | 33.9% | 23% | 25.7% | 5.13% (active) | 10.5% | 49.4% | 12.3% | 29% | 38.6% | 52.5% | 
Cc1ccc(O)c(N)c1 |  | 104% | 115% | 111% |  |  | 118% | 106% | 107% | 92.8% | 95.2% | 112% | 121% |  | 111% | 110% | 110% | 113%
Cn1c(=O)c2nc3c(=O)n(C)c(=O)n(C)c3nc2n(C)c1=O |  | 108% | 91.1% | 108% | 97% | 106% | 107% | -27.8% (active) | 97% | 91.1% | 100% | 112% | 99.8% | 93.8% | 92.1% |  | 109% | 82.5%
CCN(CC)CCN1CNC(=S)NC1 |  | 112% | 107% | 109% | 108% | 113% | 109% | 105% | 106% | 94.5% | 102% | 109% | 107% |  | 103% | 109% | 98.7% | 96.4%
CC1=CC(=Nc2ccc(N(C)C)cc2)C=C(C)C1=O |  | 88.9% | 108% | 45.2% | 97.1% | 96.1% |  | 90.8% | 83.2% | 48.5% | 74.1% | 75.7% | 93.8% |  | 83.5% | 96.1% | 87.5% | 88.1%
COc1ccc(NNS(=O)(=O)O)cc1 |  | 98.4% | 93.3% | 111% | 102% |  | 114% | 92.2% | 92.4% | 88.6% | 102% | 102% | 100% | 92.9% | 100% | 110% | 105% | 93.2%
Nc1ccccc1SC1CC(=O)N(c2ccc(Cl)c(Cl)c2)C1=O (configuration not stated) |  | 79.4% | 104% | 92.1% | 90.5% | 105% | 113% | 117% | 95.7% | 74.8% | 124% | 101% | 98.8% | 112% | 87.4% |  | 100% | 91.1%
S=c1nc2[nH]c3ccccc3c2n[nH]1 | 74.2% | 97.4% | 93.6% | 102% | 89.3% | 103% | 88.6% | 80.2% | 102% | 88.2% | 102% | 107% | 95% | 92.2% | 96.4% | 102% | 130% | 
NCC(O)C(O)C(O)C(O)CO (configuration not stated) |  | 100% | 107% | 103% | 86.1% | 101% | 101% | 97.1% | 102% | 84.1% |  | 100% | 97.2% | 97.1% | 86.4% | 99.1% | 98.5% | 96.6%
CSCC[C@@H]1C(=O)N(C)[C@H](C(C)(C)C)N1C(=O)c1ccccc1 |  | 100% |  | 105% | 113% | 100% | 103% | 111% | 104% | 104% | 107% | 106% | 102% | 101% | 101% | 105% | 101% | 124%
CC(=O)N(C(C)=O)c1ccc(C)cc1 | 115% | 101% | 94.2% | 101% | 109% | 109% | 112% | 110% | 96.6% | 102% | 101% | 111% | 102% | 87.6% | 117% | 98.2% | 103% | 
CCN(C(=O)Nc1ccccc1Cl)c1ccccc1 |  | 101% | 97.1% |  | 113% | 103% |  | 102% | 107% |  | 106% | 98.3% | 108% | 100% | 112% | 111% | 105% | 81.4%
CCCCCC/C=C\CCCCCCCCCc1cc(O)cc(OC)c1O |  | -26.1% (active) |  | -19.5% (active) | 6.17% (active) | -45.4% (active) | 13.6% | 44.9% | -5.84% (active) | -61.8% (active) | 3.38% (active) | 13.3% | 14.9% | 6.81% (active) | 5.45% (active) | 35.7% | 12.5% | 0.217% (active)
